A selection: hits, their analogues and other compounds. The true share with any hit is near 4.5%.
HDAC3 inhib: blocks human histone deacetylase 3 | O15379 | recombinant HDAC3, fluorogenic peptide/trypsin coupled, fluorescence | inhibition, % at 8.3 µM | 320,000 compounds, 0.15% hits | AID 2718; in the data active means inhibition above about 26%, passing the limit was not always enough; inconclusive means no clear call, values can overlap the other calls
Efflux pump mplx: blocks antifungal efflux pumps in multiplex yeast assay; S. cerevisiae Candida pump triplex, Nile Red efflux; inhibition, % at 10 µM; 330,000 compounds, 0.44% hits; AID 485275;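 active means plate passing quality check with inhibition over a set limit, or well fluorescence over plate mean plus 4 SD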;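 further: Nile Red retained in pooled yeast measured as flow cytometry median fluorescence; higher means more Nile Red kept so more efflux inhibition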
GRK2 inh: inhibitors of human GRK2 displacing RNA aptamer; P25098; bead flow cytometry, FAM-aptamer displacement from GRK2; inhibition of aptamer binding, % at 10 µM; 330,000 compounds, 0.59% hits; AID 488847;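 active means inhibition of aptamer binding above 40%, roughly 3 SD of noise, on plates passing a quality check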;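 further: median bead fluorescence of bound FAM aptamer so fluorescent compounds give negative values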
Rce1 inhib: inhibitors of yeast Ras-converting enzyme | 290,000 compounds, 0.27% hits | Q03530 | AID 2563 | calls only | yeast membranes, quenched prenylated peptide cleavage fluorescence;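 active means fall in fluorescence gain of 50% or more versus controls, with final raw signal at or below 3038400; inconclusive means same 50% fall but final raw signal above 3038400; inactive means fall in fluorescence gain under 50%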
ALR inh: human ALR oxidase inhibition via reduced H2O2; P55789; purified ALR, DTT oxidation, H2O2 HRP-luminol luminescence; inhibition, % (no concentration beside the values); 290,000 compounds, 3.8% hits; AID 485317;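 active means mean replicate inhibition above about 79%, with every replicate also reaching it, limit read from the data; inconclusive means only one of the two criteria met; inactive means mean below limit and not every replicate reaching it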
Target sequence (P55789 whole entry, looked up): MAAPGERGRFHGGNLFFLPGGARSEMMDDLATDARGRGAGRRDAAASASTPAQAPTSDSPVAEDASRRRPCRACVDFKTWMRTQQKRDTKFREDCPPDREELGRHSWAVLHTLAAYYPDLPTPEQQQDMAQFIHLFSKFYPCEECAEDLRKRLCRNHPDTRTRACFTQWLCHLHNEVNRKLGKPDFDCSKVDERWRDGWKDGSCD
Rtt109 HAT inh: C. albicans Rtt109 histone acetyltransferase inhibition. Q5AAJ8. inhibition, % at 34.9 µM. AID 540336. 330,000 compounds, 0.16% hits. purified Rtt109/Vps75, ThioGlo CoA-SH fluorescence, 4 h;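 active means inhibition of at least 50% in every replicate; inconclusive means best replicate reaches 50% inhibition but some replicates fall short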
Of the large screens only hits and unclear results are named; the others gave an inactive call.

Nc1cc(C(F)(F)F)ccc1OCC1CCCO1 (stereo not drawn)	none
O=C(NNc1cccc(Cl)c1)c1cccnc1Cl	ALR inh 98 (no result: Rtt109 HAT inh)
COc1ccc(NC2CCCN(C(=O)COc3ccc(C)cc3)C2)cc1 (stereo not drawn)	ALR inh 90
O=[N+]([O-])c1ccc(CSc2nc3ccccc3[nH]2)cc1	none (no result: ALR inh)
O=C(c1ccco1)N1CCN=C1SCc1cccnc1	ALR inh 99
COc1ccc(NC(=O)CSc2c3c(nc4cc(Cl)ccc24)CCCC3)cc1OC	ALR inh 99
CC(Nc1ccc2c(c1)OCCO2)C(=O)N1c2ccccc2CC1C (stereo not drawn)	ALR inh 98.5
CCOC(=O)CC1CCCCN1Cc1nc(-c2ccc(F)c(OC)c2)oc1C (stereo not drawn)	none (no result: Rce1 inhib, Rtt109 HAT inh)
c1ccc(N/N=C2\CCCc3ccccc32)nc1	none
O=c1[nH]cnc2c1ncn2[C@@H]1O[C@H](COS(=O)(=O)O)[C@@H](O)[C@H]1O	none (no result: Rce1 inhib)
COc1ccc(NCc2cc(=O)oc3cc(NC(C)=O)ccc23)cc1	none (no result: ALR inh)
CCS(=O)(=O)N1CCN(C2CCC(c3ccccc3)CC2)CC1 (stereo not drawn)	Rce1 inhib active
COc1ccc2c(c1)c1ncn(CCN3CCCCC3)c(=O)c1n2C	Rce1 inhib active
O=C(O)COc1ccccc1O	Rtt109 HAT inh 60.2 (no result: Rce1 inhib)
CCCCN(C)C(=O)CS(=O)(=O)Cc1nc(-c2cccc(OC)c2)oc1C	ALR inh 98.8
Cc1ccc(CNC(=O)C2CCC(=O)N(Cc3ccccc3F)C2)s1 (stereo not drawn)	none
COc1ccc(CN2C(=O)C(CC(C)C)Nc3ncnc(N4CCCCC4)c32)cc1 (stereo not drawn)	none
CCN(C[C@H]1N[C@@](CC)(C(=O)OC)[C@H]2C(=O)N(C)C(=O)[C@@H]12)C(=O)Nc1ccccc1	none (no result: HDAC3 inhib, Rce1 inhib, ALR inh)
Nc1ccc2nc(C3CCCCC3)[nH]c2c1	ALR inh 99.3
CCCC(=O)Nc1ccc(C(=O)n2nnc3ccccc32)cc1	HDAC3 inhib 75
CC1CCCC(C)N1C(=O)COC(=O)c1ccc2ccccc2n1 (stereo not drawn)	none (no result: Rce1 inhib, ALR inh)
CC(=O)c1ccccc1NC(=O)COC(=O)/C=C/c1ccc(C)o1	ALR inh 95.7
COCCNC(=S)N1CCc2cc(OC)c(OC)cc2C1COc1ccc(F)cc1 (stereo not drawn)	none
O=C(CNC1CCCCCC1)Nc1ccc(N2CCCC2)cc1	ALR inh 94.2 (no result: Rtt109 HAT inh)
O=C1CCCC2=C1C(c1ccc(Br)cc1)c1c([nH]c(=S)[nH]c1=O)N2 (stereo not drawn)	ALR inh 83.0
Cc1cc(C(=O)N2CCCC(Nc3ccc(F)cc3)C2)c(C)o1 (stereo not drawn)	ALR inh inconclusive
N#Cc1c(NC(=O)C2CC=CCC2C(=O)O)sc2c1CCCCCC2 (stereo not drawn)	GRK2 inh 73.0 (no result: ALR inh)
COc1cc(/C=C2/C(=O)ON=C2c2ccccc2)ccc1O	ALR inh 95
Cc1cc(C)n2nc(-c3ccc(Cl)cc3)cc2n1	none
COc1cccc(CNC(=O)C2CCC(=O)N(C3CC3)C2)c1OC (stereo not drawn)	none (no result: HDAC3 inhib, Efflux pump mplx, GRK2 inh, ALR inh)
CCOC(=O)c1cc(C#N)c(SCC(=O)Nc2ccc(C(C)=O)cc2)[nH]c1=O	ALR inh 98.9 (no result: HDAC3 inhib)
COc1ccc(N2CCN(C(=O)CN(C)S(=O)(=O)c3cccs3)CC2)cc1	ALR inh 99 (no result: Rce1 inhib)
Nc1ccc(-c2nc3ccc([N+](=O)[O-])cc3[nH]2)cc1	ALR inh 96.7
O=c1[nH]c(SCc2ccccc2)nc2[nH]ncc12	none
Cc1ccc(NC(=O)CSc2nnc(C)c(=O)n2N)cc1Cl	none
COc1cccc(-c2nc(CS(=O)(=O)CC(=O)NCCc3ccc(C)cc3)c(C)o2)c1	none
CCN(CC)CCN(C(=O)c1ccc2ccccc2c1)c1nc2cc3c(cc2s1)OCO3	HDAC3 inhib inconclusive, Rce1 inhib active
CSCc1ccc(C(=O)NC2CC(C)(C)Cc3c2cnn3-c2ccc(F)cc2)o1 (stereo not drawn)	ALR inh 94

Screening data deposited in PubChem BioAssay by several laboratories.
